# Inconclusive results are not listed. Activity calls are given as the source filed them. How the source made its calls: active means hit-call score of the fitted dose curve at least 0.9, where 1 is the maximum; inconclusive means response in the unintended direction; inactive means score below 0.9.
# Biological target: Estrogen receptor (Homo sapiens) (UniProt P03372)
# Assay: NVS_NR_hER: NovaScreen (NVS) Nuclear Receptor Binding Assay for human Estrogen Receptor (ER) (AID 2283348)
# Procedure, shortened: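 MCF7-derived receptor extract, radiolabelled ligand, competitive displacement. Read: scintillation counts at 18 h. DMSO = negative control/baseline. Primary 25 uM duplicate; follow-up concentration–response.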
# Chain of Estrogen receptor (Homo sapiens) (P03372 whole entry, looked up): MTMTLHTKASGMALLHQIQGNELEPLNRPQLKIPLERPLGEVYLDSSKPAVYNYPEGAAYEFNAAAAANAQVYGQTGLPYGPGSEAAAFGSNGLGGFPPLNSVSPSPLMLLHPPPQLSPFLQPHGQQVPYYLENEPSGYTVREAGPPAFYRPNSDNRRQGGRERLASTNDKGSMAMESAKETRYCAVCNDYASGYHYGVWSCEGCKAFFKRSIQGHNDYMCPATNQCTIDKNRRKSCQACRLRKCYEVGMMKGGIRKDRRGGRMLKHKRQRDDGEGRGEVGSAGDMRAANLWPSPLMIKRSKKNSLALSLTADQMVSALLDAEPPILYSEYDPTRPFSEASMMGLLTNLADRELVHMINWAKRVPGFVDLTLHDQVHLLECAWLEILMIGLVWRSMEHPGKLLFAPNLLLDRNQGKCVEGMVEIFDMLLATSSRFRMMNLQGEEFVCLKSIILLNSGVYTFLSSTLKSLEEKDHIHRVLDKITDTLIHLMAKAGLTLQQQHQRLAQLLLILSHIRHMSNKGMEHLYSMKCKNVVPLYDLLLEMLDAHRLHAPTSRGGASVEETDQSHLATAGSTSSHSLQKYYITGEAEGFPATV
row,Compound,outcome
1,O=S1(=O)OC(c2cc(Br)c(O)c(Br)c2)(c2cc(Br)c(O)c(Br)c2)c2ccccc21,inactive
2,CC(C)N(C(=O)CCl)c1ccccc1,inactive
3,CCOCn1c(-c2ccc(Cl)cc2)c(C#N)c(Br)c1C(F)(F)F,inactive
4,Cc1cc(C(C)(C)c2ccc(O)c(C)c2)ccc1O,inactive
5,CC(=Cc1ccccc1)[N+](=O)[O-],inactive
6,O=[N+]([O-])c1ccc(Cl)c([N+](=O)[O-])c1,inactive
7,CCC[CH2][Sn]([Cl])([Cl])[CH2]CCC,inactive
